Values without a mark were called inactive. Records with an inconclusive call do not appear. Calls of active or inactive are those of the source. Unless noted, calls follow the shape of the dose curve; as a rule, active = well fitted curve in the direction sought with a large enough effect in the repeat runs; inconclusive = weak or mixed curves; inactive = no such curve, though single readings can be large; an effect the other way counts as inactive or inconclusive.

A short description of assay [1]: qHTS assay for small molecules that induce genotoxicity in human embryonic kidney cells expressing luciferase-tagged ATAD5 (AID 651632). Also: nearly all actives have a fitted effect of over 15% in size. In a few lines: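 Cells were seeded at 2,000 per well, dosed with compound, and incubated 16 hr at 37C in 5% CO2. Luciferase activity was then quantified after a 30 min room-temperature incubation with Amplite.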
Background: Quantitative high-throughput screening tests each substance at several concentrations.

The nature of assay [2]: qHTS assay for small molecules that induce genotoxicity in human embryonic kidney cells expressing luciferase-tagged ATAD5 - cell viability (AID 651634; calls by dose curve; also: nearly all actives have a fitted effect of over 25% in size). In short, it runs like this: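 Cells (HEK293T, luciferase-tagged ATAD5) are seeded at 2,000 per well, dosed with compound or DMSO vehicle, and incubated 15.5 hr at 37C and 5% CO2. CellTiter-Fluor is added for 30 min before fluorescence is measured.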

Assay [3] in a line: qHTS assay to test for compound auto fluorescence at 590 nm (red) in HepG2 cells (AID 720674). In a few lines:
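Intrinsic compound fluorescence in the red window (Ex/Em 540/590 nm) is measured in attached HepG2 cells exposed for 1 hr, DMSO vehicle as baseline, benchmarked to Rose Bengal sodium.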

Assay [4] in a line: qHTS assay to test for compound auto fluorescence at 535 nm (green) in HepG2 cells (AID 720675).
Assay [5] can be described thus: qHTS assay to test for compound auto fluorescence at 460 nm (blue) in HEK293 cells (AID 720678). In short, it runs like this: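 Blue read-out at excitation 405 nm and emission 460 nm follows overnight compound exposure of HEK293 cells at 37C in 5% CO2. Activity is given as auto fluorescence equivalency to triamterene.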
Assay [6] is described as follows: qHTS assay to test for compound auto fluorescence at 590 nm (red) in HEK293 cells (AID 720679). In a few lines:
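Red channel, Ex/Em 540/590nm; signal expressed as equivalency to Rose Bengal sodium. HEK293, 2,000 cells/well, 10% dialyzed FBS; 23 nL compound pinned after 4-5 hr attachment; overnight 37C/5% CO2 before reading.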

Assay [7] in a line: qHTS assay to test for compound auto fluorescence at 535 nm (green) in HEK293 cells (AID 720680).
Assay [8] can be described thus: qHTS assay to test for compound auto fluorescence at 460 nm (blue) in HEK293 cell free culture (AID 720681). In a few lines:
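Test compounds were pinned into cell-free culture medium (DMEM with 10% FBS) and fluorescence was read directly at Ex/Em 405/460 nm. Signals were expressed as fluorescence equivalents of triamterene, with DMSO vehicle as control.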

The nature of assay [9]: qHTS assay to test for compound auto fluorescence at 590 nm (red) in HEK293 cell free culture (AID 720683). In short, it runs like this:
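Tox21 10K library compounds were pinned into cell-free DMEM with 10% FBS and fluorescence was read at excitation 540 nm. Activity is expressed as Rose Bengal sodium equivalency.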

The nature of assay [10]: qHTS assay to test for compound auto fluorescence at 590 nm (red) in HepG2 cell free culture (AID 720684). In short, it runs like this:
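Readout: intrinsic compound fluorescence at 590 nm emission after 540 nm excitation, scaled to Rose Bengal sodium. Matrix was cell-free MEM with 10% FBS; DMSO vehicle wells served as control.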

Assay [11] is described as follows: qHTS assay to test for compound auto fluorescence at 460 nm (blue) in HepG2 cell free culture (AID 720685). In a few lines: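 Cell-free plates of MEM plus 10% FBS received 23 nL compound or DMSO vehicle; blue-channel (405/460 nm) intensity scored against triamterene as reference fluorophore.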
Assay [12] in a line: qHTS assay to test for compound auto fluorescence at 535 nm (green) in HepG2 cell free culture (AID 720686).
The nature of assay [13]: qHTS assay to test for compound auto fluorescence at 460 nm (blue) in HepG2 cells (AID 720687). In short, it runs like this:
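Cells (2,000/well in MEM with 10% FBS) attached overnight at 37 C, then were exposed to compound or DMSO for 1 hr at 37 C, 5% CO2. Fluorescence read at Ex/Em 405/460 nm, expressed as triamterene-equivalent signal.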

Assay [14] deals with Glucocorticoid receptor (Homo sapiens) (UniProt P04150). As to the kind of experiment: qHTS assay to identify small molecule agonists of the glucocorticoid receptor (GR) signaling pathway (AID 720691; active = well fitted activation curve with a large enough effect in the signal ratio in the repeat runs, not every such curve was filed as active; the % refers to the signal ratio). In a few lines:
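Steps: seed GR-bla HeLa cells, incubate 4 h at 37 C/5% CO2; pin-transfer DMSO-dissolved compounds; incubate 18 h at 37 C; add LiveBLAzer B/G FRET substrate; after 2 h at room temperature, measure fluorescence.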

Assay [15] is described as follows: qHTS assay for small molecule agonists of the p53 signaling pathway - cell viability (AID 651633; calls by dose curve;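 also: p53RE-bla HCT reporter cells with a stable beta-lactamase p53 reporter; series mostly up to about 83 µM; nearly all actives have a fitted effect of over 30% in size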). In a few lines: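 p53RE-bla cells, seeded at 4,000 per well and rested 5 h at 37 C/5% CO2, received compounds in DMSO for 16 h at 37 C. CellTiter-Glo was then added, and luminescence was read after 30 min at room temperature to gauge cytotoxicity.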
The nature of assay [16]: qHTS assay for small molecule disruptors of the mitochondrial membrane potential - cell viability (AID 720634; calls by dose curve;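 also: human HepG2 liver cancer cells; series mostly up to about 83 µM; nearly all actives have a fitted effect of over 20% in size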). In a few lines: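 Cytotoxicity was measured by ATP quantitation in HepG2 wells that had first been treated with compound for 1 hr and stained with m-MPI dye; CellTiter-Glo incubation was 30 min at room temperature.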
Assay [17] is described as follows: qHTS assay for small molecule disruptors of the mitochondrial membrane potential (AID 720635). Also: potency is read from the fitted curve at half-maximal effect. In short, it runs like this: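 HepG2 cells (2,000/well) attached overnight at 37C, then took compound for 1 hr at 37C, 5% CO2. Mito-MPS dye was added for 30 min; fluorescence was read at 490/535 nm (monomers) and 540/590 nm (aggregates).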
A short description of assay [18]: qHTS assay to test for compound auto fluorescence at 535 nm (green) in HEK293 cell free culture (AID 720682). In a few lines:
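Intrinsic compound fluorescence is measured in culture medium containing 10% FBS, with excitation at 485 nm and detection at 535 nm, referenced to fluorescein.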

Assay [19] addresses Glucocorticoid receptor (Homo sapiens) (UniProt P04150). Nature of the assay: qHTS assay to identify small molecule antagonists of the glucocorticoid receptor (GR) signaling pathway (AID 720692; active = well fitted inhibition curve with a large enough effect in the signal ratio in the repeat runs, not every such curve was filed as active; the % refers to the signal ratio). In short, it runs like this: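 Antagonism was scored as loss of dexamethasone-driven (5 nM final) reporter signal in HeLa cells bearing a glucocorticoid response element–beta-lactamase construct, after 18 h compound exposure at 37 C and 2 h FRET substrate loading.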
% is scaled to controls: 0 for no effect and ±100 for the full control effect.

Chain of Glucocorticoid receptor (Homo sapiens) (P04150 whole entry, looked up): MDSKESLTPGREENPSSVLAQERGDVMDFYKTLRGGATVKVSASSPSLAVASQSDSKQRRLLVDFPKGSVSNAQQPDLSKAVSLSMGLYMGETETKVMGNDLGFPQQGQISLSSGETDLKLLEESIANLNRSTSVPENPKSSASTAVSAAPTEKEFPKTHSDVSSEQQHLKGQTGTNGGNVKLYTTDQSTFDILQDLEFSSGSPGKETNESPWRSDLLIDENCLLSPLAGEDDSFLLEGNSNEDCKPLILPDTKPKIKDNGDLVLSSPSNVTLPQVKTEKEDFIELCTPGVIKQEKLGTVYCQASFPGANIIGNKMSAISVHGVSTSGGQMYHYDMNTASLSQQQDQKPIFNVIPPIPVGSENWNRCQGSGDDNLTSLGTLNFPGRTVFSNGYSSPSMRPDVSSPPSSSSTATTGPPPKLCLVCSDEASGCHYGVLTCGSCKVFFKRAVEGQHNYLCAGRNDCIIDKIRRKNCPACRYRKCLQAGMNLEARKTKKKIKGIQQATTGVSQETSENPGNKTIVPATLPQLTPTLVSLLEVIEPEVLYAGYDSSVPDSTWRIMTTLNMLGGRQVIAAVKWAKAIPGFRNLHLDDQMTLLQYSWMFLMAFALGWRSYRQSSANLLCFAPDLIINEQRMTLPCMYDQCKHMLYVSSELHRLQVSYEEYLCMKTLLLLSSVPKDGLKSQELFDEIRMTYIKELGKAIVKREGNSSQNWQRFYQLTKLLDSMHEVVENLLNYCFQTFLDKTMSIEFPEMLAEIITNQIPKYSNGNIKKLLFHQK

`Cc1nc2ccccc2n1Cc1ccc(Cl)cc1`: the Potency result in assay [1], in assay [2], in assay [5], in [8], in assay [11] and in assay [13] was “inactive” each time. The Potency result in assay [14] is “inactive”. For the same compound, the result in assay [3], in assay [4], in [6], in [7], in [9] and in assay [10] was inactive. The result in assay [12] was inactive.

As for `O=C(O)Cn1c(C(=O)Nc2nc(-c3ccccc3Cl)cs2)cc2ccccc21`, the Potency entry in [1], in assay [15], in [16], in assay [5], in assay [11] and in [13] was “inactive” in each case. Also, the Potency entry in assay [19] was “inactive”. For the same compound, the Potency in assay [17] is 26.6 µM (active). Further, the call in assay [3], in assay [4], in assay [7], in [18], in assay [9] and in [10] was inactive. Moreover, in [12], the compound was classed as inactive.

In the case of `CC1(C)CCC(C)(C)c2cc(NC(=O)c3ccc(C(=O)O)cc3)ccc21`, the Potency result in [1], in assay [16], in assay [5], in assay [8], in [11] and in assay [13] was “inactive” each time. The Potency result in assay [14] is “inactive”. The Potency in assay [17] is 24.8 µM (active). Also, the compound was classed as inactive in assay [3], in [6], in [7], in assay [18], in [9] and in [10]. Besides, the compound was called inactive in [12].

As for `NCCCN(CCO)CCO`, the Potency result in assay [1], in [2], in assay [16] and in [5] was “inactive” throughout. Also, the outcome in assay [3], in [4], in assay [7], in assay [18], in assay [9] and in assay [10] was inactive. Moreover, in assay [12], the call was inactive.

For `CN1CCC[C@@H]1c1cccnc1`, the Potency entry in [1], in assay [16], in assay [17], in assay [5], in [8] and in assay [11] was “inactive” in each case. Moreover, the Potency entry in [13] was “inactive”. The outcome in assay [3], in assay [4], in assay [7], in [18], in assay [9] and in assay [10] was inactive. Besides, the result in [12] was inactive.

Turning to `COc1ccc([C@@H]2Sc3ccccc3N(CCN(C)C)C(=O)[C@@H]2OC(C)=O)cc1`, the Potency entry in assay [1], in [2], in [16], in [17], in [5] and in assay [8] was “inactive” in each case. For the same compound, the Potency result in assay [11], in assay [13] and in [14] was “inactive” throughout. The compound was called inactive in [3], in assay [4], in assay [7], in assay [18], in [9] and in assay [10]. In addition, the call in assay [12] was inactive.

`CCCCCOC(=O)c1ccc(O)cc1`: the Potency entry in [15], in assay [5], in assay [8], in assay [11] and in assay [14] was “inactive” throughout. Also, the Potency in assay [17] was 6.94 µM (active). In addition, the outcome in assay [3], in assay [4], in assay [6], in assay [7], in assay [18] and in assay [10] was inactive.

`O=C(Nc1ccccc1)OCC(CN1CCCCC1)OC(=O)Nc1ccccc1` (centres undefined): the Potency result in assay [1], in assay [2] and in assay [19] was “inactive” each time. In addition, the fluorescence, relative to Rose Bengal in [3] is -0.654% [at 18.6 µM]. Also, the results for the fluorescence, % of fluorescein control in assay [4] and in assay [12] were 0.0386% [at 18.6 µM] and 0.0354% [at 18.6 µM], respectively. The fluorescence, % of triamterene in [5] is 0.0079% [at 18.6 µM]. In addition, the fluorescence, % of fluorescent control in [6] is 0.0612% [at 18.6 µM]; in assay [9], 0.0296% [at 18.6 µM]; in assay [11] it was -0.044% [at 18.6 µM]; in [13], -0.0488% [at 18.6 µM]. Also, the fluorescence, % of fluorescein in assay [7] is 0.0795% [at 18.6 µM]. Besides, in assay [18], the activity change is 0.0431% [at 18.6 µM]. The fluorescence, % of Rose Bengal in assay [10] is 0.0349% [at 18.6 µM].

In the case of `CN(C)CC/C=C1\c2ccccc2COc2ccccc21`, the Potency entry in assay [15], in assay [2], in assay [5], in [8], in assay [11] and in assay [13] was “inactive” throughout. Moreover, in [19], the Potency result is “inactive”. Moreover, the call in assay [3], in [4], in assay [6], in assay [18], in [9] and in assay [10] was inactive. In addition, the compound was classed as inactive in assay [12].

`CCOC(=O)C1=NN(c2ccccc2)C(=O)C1`: the Potency result in assay [1], in assay [15], in assay [16], in assay [5], in assay [8] and in assay [13] was “inactive” in each case. For the same compound, the Potency entry in assay [14] is “inactive”. The result in assay [3], in [4], in [6], in assay [7], in [18] and in assay [9] was inactive. For the same compound, the compound was classed as inactive in assay [10] and in assay [12].

Turning to `Oc1ccc(Cc2ccccc2)cc1`, the Potency result in assay [1], in assay [15], in assay [16], in assay [5], in assay [8] and in [13] was “inactive” each time. Further, the Potency in assay [17] was 14.2 µM (active). The result in assay [3], in assay [4], in assay [6], in assay [7], in assay [9] and in assay [10] was inactive. Besides, in assay [12], the call was inactive.

As for `CCOC(=O)CC(C)C`, the Potency entry in assay [1], in assay [15], in assay [16], in assay [5], in assay [11] and in [13] was “inactive” throughout. In addition, the Potency entry in assay [14] and in assay [19] was “inactive” each time. In addition, the result in assay [3], in assay [4], in [6], in [7], in assay [18] and in [10] was inactive. The call in [12] was inactive.

The values are drawn from PubChem BioAssay (Tox21).
